# According to the supplement of paper PMC3414501:
# Where a name gives a salt, the structure may show the parent alone.
# Experiments:
# [1] = test system: S. cerevisiae SK1 pCDA2-eGFP (USY613), sporulating; assay: CDA2-GFP sporulation assay sensitivity score (z-score vs DMSO controls); higher = stronger inhibition of sporulation, active = hit call of the paper;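 note: active if sensitivity score above 5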
# [2] = test system: S. cerevisiae AD1-9 (efflux-pump deficient), vegetative growth in YPD; assay: growth sensitivity score (doubling time z-score vs DMSO controls); higher = slower growth, strongly negative scores also mark growth inhibition (complete suppression), active = hit call of the paper
# Method in brief: (§1)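 Saccharomyces cerevisiae strains BY4741 and AD1-9 were seeded in rich medium in microtiter plates at an OD600 of 0.065. Compounds were added at a 1:100 dilution of DMSO stock. Optical density was read every 15 min for 24 hours on a Tecan GENios reader. Average doubling time was the time taken to reach a set generation point divided by generation number, and the growth sensitivity score was (compound mean − DMSO-control mean)/DMSO-control SD, using eight DMSO controls per experiment.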
# [3] = test system: S. cerevisiae BY4741 (wild-type), vegetative growth in YPD; assay: as above
# Method in brief: as §1
SMILES,CDA2-GFP sporulation assay sensitivity score [1],growth sensitivity score [2],growth sensitivity score [3]
"COc1cc(C)nc(-n2nc(C)cc2OC)n1 [Mepirizole] (stock concentration (mM, diluted 1:100): 10)",-1.87 (inactive),-0.94 (inactive),-1.02 (inactive)
"NC(N)=NC(=O)c1nc(Cl)c(N)nc1N (stock concentration (mM, diluted 1:100): 8.2)",6.05 (active),4.88 (active),1.27 (inactive)
"COc1cccc2c1C(=O)c1c(O)c3c(c(O)c1C2=O)C[C@@](O)(C(=O)CO)C[C@@H]3O[C@H]1C[C@H](N)[C@@H](O)[C@H](C)O1 [Epirubicin hydrochloride] (stock concentration (mM, diluted 1:100): 9.4)",-0.4 (inactive),93.9 (active),11.8 (active)
"OCc1cc(C(O)CNCCCCCCOCCCCc2ccccc2)ccc1O (centres undefined) [Salmeterol] (stock concentration (mM, diluted 1:100): 10)",10.5 (inactive),41.2 (active),3.81 (active)
"CC(=O)Nc1ccc(CC(=O)O)cc1 [Actarit] (stock concentration (mM, diluted 1:100): 10)",0.84 (inactive),0.98 (inactive),-2 (inactive)
"Cc1nccn1CC1CCc2c(c3ccccc3n2C)C1=O (centres undefined) [Ondansetron hcl] (stock concentration (mM, diluted 1:100): 8.9)",-0.41 (inactive),-1.11 (inactive),-0.22 (inactive)
"O=C(CCCN1CCC(O)(c2ccc(Cl)cc2)CC1)c1ccc(F)cc1 [Haloperidol] (stock concentration (mM, diluted 1:100): 10)",8.19 (active),22.7 (active),5.41 (active)
"CS(=O)(=O)c1ccc(-c2cc(Br)sc2-c2ccc(F)cc2)cc1 (stock concentration (mM, diluted 1:100): 10)",12.1 (inactive),8.97 (active),-0.63 (inactive)
"COc1ccc2c3c1O[C@H]1C[C@@H](O)C=C[C@@]31CCN(C)C2 [Galanthamine] (stock concentration (mM, diluted 1:100): 8.8)",-0.36 (inactive),-1.27 (inactive),0.11 (inactive)
"Clc1ccccc1CN1CCc2sccc2C1 [Ticlopidine hydrochloride] (stock concentration (mM, diluted 1:100): 8.7)",2.24 (inactive),1.32 (inactive),0.36 (inactive)
"c1cnc(N2CCN(Cc3ccc4c(c3)OCO4)CC2)nc1 [Piribedil] (stock concentration (mM, diluted 1:100): 9.7)",6.47 (inactive),-3.77,1.65 (inactive)
"COc1c(N2C[C@@H]3CCCN[C@@H]3C2)c(F)cc2c(=O)c(C(=O)O)cn(C3CC3)c12 [Moxifloxacin hydrochloride] (stock concentration (mM, diluted 1:100): 9.2)",2.59 (inactive),22.4 (active),0.08 (inactive)
"CCCCc1nc(Cl)c(CO)n1Cc1ccc(-c2ccccc2-c2nnn[nH]2)cc1 [Losartan potassium] (stock concentration (mM, diluted 1:100): 9.2)",-0.41 (inactive),-1.21 (inactive),-0.26 (inactive)
"CC[C@@H]1C(=O)OC[C@@H]1Cc1cncn1C [Pilocarpine hydrochloride] (stock concentration (mM, diluted 1:100): 10)",1.83 (inactive),0.16 (inactive),0.72 (inactive)
"Nc1ccn([C@@H]2CS[C@H](CO)O2)c(=O)n1 [Lamivudine] (stock concentration (mM, diluted 1:100): 9.9)",1.14 (inactive),-1.68 (inactive),-0.39 (inactive)
"Nc1c2c(nc3c1CCC3)CCCC2 [Amiridine] (stock concentration (mM, diluted 1:100): 10)",2.39 (inactive),4.09 (active),4.93 (active)
"CN(C)CCN(Cc1ccccc1)c1ccccn1 [Tripelennamine hydrochloride] (stock concentration (mM, diluted 1:100): 10)",0.92 (inactive),0.66 (inactive),1.04 (inactive)
"Cn1nnc2c(C(N)=O)ncn2c1=O [Temozolomide] (stock concentration (mM, diluted 1:100): 10)",-0.1 (inactive),-0.09 (inactive),1.92 (inactive)
